Bioassay records (PubChem)
Compounds with a hit are over-represented: about 2.1% of the library has one in this group of screens.
EP2 modulator – EP2 receptor (human) modulation | P43116 | 260,000 compounds, 0.83% hits | EP2-expressing cells, cAMP HTRF FRET, PGE2 co-stimulation | induction, % at 25 µM;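 active = compounds whose cAMP rise, as percent of the full-agonist control response, exceeds 60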;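 note: rat C6 glioma line stably carrying human EP2 under a CMV promoter; the protocol text gives 20 µM as final concentration; 100% = response of wells given 1 µM PGE2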
Target sequence (P43116 whole entry, looked up): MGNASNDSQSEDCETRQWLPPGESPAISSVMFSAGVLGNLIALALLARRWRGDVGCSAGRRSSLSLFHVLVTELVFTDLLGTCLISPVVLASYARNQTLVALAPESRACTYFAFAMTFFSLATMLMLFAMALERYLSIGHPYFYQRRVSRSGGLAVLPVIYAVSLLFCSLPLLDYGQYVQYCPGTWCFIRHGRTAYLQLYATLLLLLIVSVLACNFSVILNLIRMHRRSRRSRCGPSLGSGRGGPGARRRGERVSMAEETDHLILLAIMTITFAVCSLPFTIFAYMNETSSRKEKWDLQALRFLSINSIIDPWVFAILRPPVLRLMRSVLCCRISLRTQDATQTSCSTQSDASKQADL
Avidin fluor – compound fluoresces at 488/530 nm on avidin beads; compound fluorescence 488/530 nm, flow cytometry; active compounds read high; fluorescence (KMESF) at 10 µM; 220,000 compounds, 0.38% hits; AID 1775; in the data active = fluorescence above about 47
GSH fluor – compound fluoresces at 488/530 nm on GSH beads | fluorescence (KMESF) at 10 µM | 190,000 compounds, 0.25% hits | GSH beads flow cytometry, compound fluorescence 488/530 nm; active compounds read high | AID 1776; in the data active = fluorescence above about 89;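 note: glutathione beads carrying GST-tagged Bcl family fusion proteins plus one bare bead set; values are compound well signal with DMSO vehicle wells as background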
PGE2 EP2 inh – blocks the human prostaglandin E2 receptor EP2 | C6 glioma cells expressing human EP2, cAMP TR-FRET; cells stimulated with saturating PGE2 | inhibition, % at 25 µM | 260,000 compounds, 0.52% hits | AID 1422;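 active = percent inhibition above 40 after rounding to a whole number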;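 note: rat C6 glioma host cells with rolipram phosphodiesterase inhibitor present; the protocol text gives 20 µM as final concentration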
HMGR II inh – blocks class II HMG-CoA reductase of Enterococcus faecalis. purified E. faecalis HMGR, NADPH absorbance 340 nm kinetic. 190,000 compounds, 0.41% hits. inhibition, % at 10 µM;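 active = inhibition above a set limit, the median over all tested compounds plus 3 SD, cut at about 9.5% in these data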;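 note: enzyme runs in reverse so mevalonate oxidation gives rising NADPH absorbance; 0% = complete reaction with DMSO and 100% = background rate lacking mevalonate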
EP2 cAMP induct – human EP2 receptor cAMP induction, negative in counter-screens. shares compounds with EP2 modulator. C6 glioma EP2 cells, cAMP HTRF induction; plus low (about EC15) PGE2 agonist. calls only at 20 µM (by protocol). 1,300 compounds, 47% hits. AID 1080;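 active = cAMP induction above 50% in the main assay while under 30% in all four parallel counter assays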;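 note: rat C6 glioma cells stably expressing human EP2 receptor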
Active calls of the source: *; i = inactive; · = not tested or not shown; + = active, no number; ! = not active in a repeat.

SMILES | EP2 modulator | Avidin fluor | GSH fluor | PGE2 EP2 inh | HMGR II inh | EP2 cAMP induct
CC1CC(C)CN(S(=O)(=O)c2ccc(Br)cc2)C1 (stereo unspecified) | 32.3 | · | · | 9.3 | · | ·
CC(C)C1COC(c2cccn2Cc2ccccc2Cl)=N1 (stereo unspecified) | 67.6* | 11 | 18 | 7.0 | -3.8 | i
CC(C)(C)c1cc(CSC(=S)NC2CCS(=O)(=O)C2)c(Br)c(C(C)(C)C)c1 (stereo unspecified) | 8.3 | 10 | 19 | 8.9 | -3.7 | ·
O=C(c1ccco1)N(CCC(c1ccccc1)c1ccco1)Cc1ccc(F)cc1 (stereo unspecified) | 69.7* | 6 | 4 | 3.9 | · | +
O=C(NCCN1CCC(O)(c2ccc(F)cc2)CC1)c1ccc2c(c1)OCO2 | 6.2 | · | · | 6.8 | · | ·
CN(Cc1ccccc1)c1nc2c(c(=O)[nH]c(=O)n2C)n1Cc1ccccc1Cl | 76.8* | 6 | 46 | 2.6 | -1.9 | +
COc1cc(NC(=S)NC(=O)c2cc(C)cc(C)c2)ccc1NC(=O)c1cccs1 | 67.6* | 7 | 104* | 13.1 | -4.4 | i
CCN1C(=O)/C(=C2/C=CC=CN2C)SC1=S | 75.3* | 8 | 39 | 4.8 | 0.9 | i
CCCCC(CC)CN1CN(CC(CC)CCCC)CC(C)(N)C1 (stereo unspecified) | 50.1 | · | · | 10.2 | · | i
CC1=Nc2ccccc2/C1=C/c1sc(=S)n(-c2cccc(C(=O)O)c2)c1O | 71.2* | 10 | 29 | 7.2 | -3.3 | +
Cc1sc(NC(=O)CN2CCOCC2)c(C(=O)c2ccccc2)c1C | 69.0* | 33 | 15 | 0.6 | 5.0 | i
CC(C)(Oc1ccc(Cl)cc1)C(=O)N(Cc1ccccc1)c1ccccn1 | 68.5* | 15 | 9 | 6.7 | -4.6 | +
Cc1ccc(/C=N/N2CCN(Cc3ccccc3)CC2)o1 | -24.7 | 2 | 24 | 10.1 | -2.0 | ·
COC(=O)c1scc(C)c1NC(=O)Nc1ccccc1 | 23.2 | 14 | 36 | 12.2 | -2.0 | ·
Cc1ccc(C)n1-n1cnc2scc(-c3cccs3)c2c1=O | 64.5* | 11 | 54 | 10.7 | -1.5 | +
Clc1ccc(-c2ccc(/C=N/Nc3cc(N4CCOCC4)nc(N4CCOCC4)n3)o2)cc1 | 107.7* | 4 | 28 | 5.0 | 0.0 | +
CCCc1c(O)nc(SCC(=O)Nc2ccccc2OC)[nH]c1=O | -2.8 | · | · | 13.2 | · | ·
CN1CCCC1c1cccnc1 (stereo unspecified) | · | · | · | 18.1 | · | ·
NCCSc1nc(-c2ccccc2)c(-c2ccccc2)o1 | 42.1 | · | · | 9.6 | · | ·
CC(C)(C)C1CCC(=NNc2ccc(S(N)(=O)=O)cc2[N+](=O)[O-])CC1 (stereo unspecified) | 68.2* | 13 | 6 | 7.3 | -1.2 | +
O=C(Oc1ccc(-c2nccc(-c3ccccn3)n2)cc1)c1cccc(C(F)(F)F)c1 | 67.5* | 34 | 16 | 14.1 | 4.7 | i
O=C(c1ccc(Br)o1)N(Cc1ccccc1)Cc1ccccc1 | 54.3 | 11 | 17 | · | -8.6 | +
Cc1cc(NC(=O)C2=C(O)c3ccccc3S(=O)(=O)N2C)no1 | 69.2*! | 10 | 21 | 10.1 | -3.6 | i
Cc1nc2cc(C(=O)N3CCCC(c4nc(-c5cccnc5)n[nH]4)C3)ccc2n1C (stereo unspecified) | 12.3 | · | · | · | · | ·
CC(=O)Oc1c2c(c3c(c1CC=C(C)C)O[C@]14C(=C[C@@H]5CC1C(C)(C)OC4(C/C=C(\C)C(=O)O)C5=O)C3=O)OC(C)(CCC=C(C)C)C=C2 (stereo partly specified) | 50.6 | · | · | 11.8 | · | i
SMILES | EP2 modulator | Avidin fluor | GSH fluor | PGE2 EP2 inh | HMGR II inh | EP2 cAMP induct
CCC(=O)N(CCCN(C)C)c1nc(-c2cc(OC)ccc2OC)cs1 | -8.9 | 12 | 34 | 2.9 | -1.1 | ·
COc1ccc(-c2nc3c(c(=O)[nH]c(=O)n3Cc3ccccc3)n2Cc2ccccc2)cc1 | 74.3* | 5 | 39 | 4.0 | 2.3 | +
COc1ccc(C2(C(=O)N3CCCC(c4ncncc4-c4ccncc4)C3)CC2)cc1 (stereo unspecified) | 43.2 | · | · | · | · | ·
CCNC(=O)CC1C(=O)N(c2ccc(F)cc2)C(=O)N1CCc1ccc(OC)cc1 (stereo unspecified) | -1.0 | 6 | 25 | 3.5 | -1.7 | ·
Cn1c(=O)n(CCc2ccccc2)c(=O)c2c1nc1n2CCCN1CCc1ccccc1 | -17.1 | 10 | 21 | 21.1 | -6.0 | ·
O=C(CN1C(=O)NC2(CCCC2)C1=O)Nc1nc(-c2ccc(F)cc2)cs1 | -18.8 | 10 | 15 | 16.8 | -3.0 | ·
Cc1cccc2cc(C#N)c(SCC(=O)Nc3ccc(Cl)cc3)nc12 | 12.3 | · | · | 12.9 | · | ·
Nc1cccc(OCc2nc(N)nc(N)c2-c2ccc(Cl)cc2)c1 | 55.9 | · | · | 7.8 | · | i
Fc1ccc(C(c2nnnn2C2CCCC2)N2CCCCC2)cc1 (stereo unspecified) | -1.3 | · | · | 6.8 | · | ·
O=C(c1ccco1)N(CC1CCCO1)c1nc(-c2ccccc2)cs1 (stereo unspecified) | 65.7* | 14 | 9 | 9.6 | -7.1 | i
CC(=O)N(c1cccc(Br)c1)C1C=CS(=O)(=O)C1 (stereo unspecified) | 69.5* | 38 | 13 | 13.8 | -1.3 | i
C=CC(C)Sc1nc2c(c(=O)[nH]c(=O)n2C)n1CC(=C)C (stereo unspecified) | 44.0 | · | · | 11.1 | · | ·
Cc1oncc1-c1csc(-c2ccccc2Cl)n1 | 68.8* | 10 | 12 | 6.8 | -0.3 | +
COC(=O)c1cc(-c2ccc3c(c2)OCO3)nc2ccccc12 | 68.0* | 35 | 12 | 16.2 | 2.7 | i
C[C@H]1CC[C@@H](C(C)(C)O)CC2=C1CC[C@@H]2C | 52.5 | · | · | 6.5 | · | i
CC(CC(=O)O)(CC(=O)O)C(=O)O | 51.0 | · | · | 7.0 | · | i
CC(C)c1ccc(OCC(=O)Nc2ccc(OC(F)(F)F)cc2)cc1 | 12.9 | 12 | 10 | 11.7 | -2.2 | ·
CNc1oc(-c2ccc(Cl)cc2)nc1P(=O)(c1ccccc1)c1ccccc1 | 68.2* | 18 | 8 | 4.9 | -2.5 | +
CCOC(=O)c1c(C)[nH]c(C=O)c1Cc1cccc(Cl)c1 | 68.9* | 4 | 10 | 6.7 | 1.1 | i
CCOc1nc(-c2ccccc2O)nc2ccccc12 | 81.4* | 9 | 17 | 6.0 | -0.4 | +
Cc1cc(N/C=C/C(=O)c2ccc(Br)cc2)no1 | -7.2 | 12 | 11 | 10.0 | -5.8 | ·
CCC(Sc1nc(-c2ccccc2)c(C#N)c(=O)[nH]1)C(=O)Nc1cc(C)on1 (stereo unspecified) | 75.7* | 24 | 12 | 49.6* | 5.0 | i
Cc1ccc(N=Cc2cc(Cc3ccccc3Cl)cc([N+](=O)[O-])c2O)c(O)c1 | 67.5* | 12 | 9 | 10.3 | 1.1 | i
CCOC(=O)c1c(NC(=S)N2CCN(C)CC2)sc2c1CCN(C(=O)OCC)C2 | 32.2 | 7 | · | 9.0 | · | ·
